# Data from PubChem BioAssay (NCI).
# About 83,000 compounds went through this panel and 20% of them were active in at least one assay; those are over-represented in the sample as a whole.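 Growth was measured after 48 h exposure to one concentration of compound in 96-well plates. Values under 10 count as active.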 The source made the active and inactive calls.
# Tested on: HOP-62 NSCLC
# Assay: NCI-60 one-dose screen, 48 h (100 = growth as untreated, 0 = no growth, -100 = all killed)
# Settings: 10 µM unless noted
row,Structure (SMILES),growth
1,COc1ccc(C2C(C#N)=C(/N=C/c3ccc(Cl)cc3)Oc3c2sc2c(C)cccc32)cc1 (stereo not given),29.8% (inactive)
2,CN1CC[C@@H]2[C@@]3(C)CC[C@H](O)C(C)(C)[C@@H]3CC[C@@]2(C)[C@]2(C)CC[C@@]3(CO)CCC(C)(C)C[C@@H]3C12 (stereo not given in full),101% (inactive)
3,Clc1ccc2c(N/N=C/c3c[nH]c4ccccc34)ccnc2c1,-75.1% (active)
4,O=c1c2cc(-c3ccc(F)cc3F)ccc2n(Nc2ccccc2)c(=O)n1-c1cccc(C(F)(F)F)c1,10.9% (inactive)
5,NC1[C@H]2CN(c3cnc(C(=O)Nc4cc(F)cc5cccnc45)cn3)C[C@@H]12 (stereo not given in full),82.4% (inactive)
6,CCOC(=O)c1cccc(NC2=C(Cl)C(=O)c3nc(C)ccc3C2=O)c1,112% (inactive)
7,O=C(CSc1nnc(-c2cccs2)n1-c1ccccc1)Nc1ccccc1,46.7% (inactive)
8,CCc1cc2c(cc1Cl)nc1c(=O)[nH]c(=O)nc-1n2CCOCC(C)C,100% (inactive)
9,Cc1csc(/N=C(N)/N=C(\N)c2cccc(C#N)c2)n1,64.6% (inactive)
10,Clc1ccc(CSc2nnc(-c3ccc(Cl)cc3)n2-c2ccccc2)cc1,92.4% (inactive)
11,C#Cc1nc(C(=O)NCCCCCCC(=O)NO)cs1,16.9% (inactive)
12,CCCNNC(=O)c1ccc(-c2ccc(NC(=O)CCCCCCC(=O)N[C@H](C(=O)N3C[C@H](O)C[C@H]3C(=O)N[C@@H](C)c3ccc(-c4scnc4C)cc3)C(C)(C)C)cc2)cc1,27.8% (inactive)
13,CN1CCN(c2ccc(Nc3nc(NCCNC(=O)c4ccccc4)c4sccc4n3)cc2)CC1,104% (inactive)
14,COc1cc2c3c(cc4c5c(ccc4c3c1OC)OCO5)N(CCN(C)C)C2=O,6.73% (active)
15,N#Cc1c(-c2cccs2)cc(-c2cnccn2)nc1SCC(=O)N/N=C/c1ccc(Cl)cc1,99.1% (inactive)
16,COC(=O)c1cccc(NC2=CC(=O)C(C)=C(C)C2=O)c1,97.4% (inactive)
17,C#Cc1nc(/C=C/CCCCCCC(=O)NO)cs1,73.4% (inactive)
18,CC(=O)Nc1nc(C)c(-c2csc(Nc3ccccc3)n2)s1,42.8% (inactive)

row,Structure (SMILES),growth
1,CC1=C(C)C(=O)C(Nc2ccc3c(c2)OCO3)=C(Br)C1=O,92.9% (inactive)
2,N#Cc1cccc(-c2cc(-c3ccc4c(c3)OCCO4)[nH]n2)c1,43.5% (inactive)
3,COc1ccc2c(c1)c(-c1nc(N)nnc1-c1c[nH]c3ccccc13)cn2C,44.8% (inactive)
4,CC1(C)CC[C@]23CC[C@]4(C)[C@H](CC[C@@H]5[C@@]6(C)CC[C@H](N)C(C)(C)[C@@H]6CC[C@]54C)[C@H]2[C@H]1OC3,96.1% (inactive)
5,Fc1cccc(Cl)c1/C=N/Nc1nc(N/N=C/c2c(F)cccc2Cl)nc(N2CCCCC2)n1,25.9% (inactive)
6,Cc1ccccc1N1CCN(C2=C(Cl)C(=O)c3ncccc3C2=O)CC1,59.5% (inactive)
7,CC(=O)OC[C@@]12Oc3c(cccc3-c3ccc(O)c4c3O[C@]3(COC(C)=O)C(=C4O)C(=O)C[C@H](C)[C@@H]3OC(C)=O)C(O)=C1C(=O)C[C@H](C)[C@@H]2OC(C)=O,8.14% (active)
8,COc1ccc(CC(C)=C(c2ccc(OCCN3CCCC3)cc2)c2ccc(OCCN3CCCC3)cc2)cc1,-66% (active)
9,CNC(=O)c1cc(N2CCc3cc(NC(=O)Nc4ccc(N5CCOCC5)c(C(F)(F)F)c4)ccc32)ccn1,12.1% (inactive)
10,CN(C)CC(=O)Nc1nc(-c2cccc(NS(=O)(=O)c3cccc4c(N(C)C)cccc34)c2)cs1,103% (inactive)
11,NCCNC(=O)c1cccc(COc2ccccc2NC(=O)c2cc(Cl)c(Cl)[nH]2)c1,104% (inactive)
12,COc1cccc2c1C=CC1(O2)Oc2cccc(OC)c2C=C1C (stereo not given),55.9% (inactive)
13,COc1ccc(-c2c(C(N)=O)c(N)n(Cc3nc4ccccc4[nH]3)c(=O)c2C#N)c(OC)c1,94.9% (inactive)
14,NC1C2CCC1CN(c1cnc(C(=O)Nc3cc(F)cc4cccnc34)cn1)C2 (stereo not given),81.2% (inactive)
15,COc1ccc2c(c1)c(-c1nnc(N)nc1-c1c[nH]c3ccc(F)cc13)cn2C,54.7% (inactive)
16,COc1ccc([C@H]2C(=O)N(c3cc(OC)c(OC)c(OC)c3)[C@@H]2c2ccc(OC)c(O)c2)cc1,26.7% (inactive)
17,CCOC(=O)c1cnc2c(-c3ccc(Cl)c(Cl)c3)cnn2c1,69.1% (inactive)
